Assay results taken from the supplement of paper PMC6897291.

Tests used:
[1] = system: U-2932; assay: growth inhibition by drug alone (1 - RLU/untreated control) (fraction); higher = stronger inhibition; conditions: 177Lu-lilotomab satetraxetan 0 ug/ml
Procedure, shortened: (§1)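 RIVA or U-2932 cells, untreated or pretreated 18 h with a radiolabelled anti-CD37 antibody conjugate (~600 MBq/mg; 0.5 µg/ml RIVA, 1 µg/ml U-2932), were washed and seeded at 3,000 cells/well on plates pre-printed with the Selleck Cambridge Cancer Compound library. Doses were 10/100 nM (RIVA) or 10/1,000 nM (U-2932). RealTime-Glo luminescence was read daily from day 3 after 1 h at 37°C. Growth inhibition is 1 − RLU/mean of 48 untreated no-drug wells per plate.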

[2] = system: RIVA; assay: as above; conditions: 177Lu-lilotomab satetraxetan 0 ug/ml
Procedure, shortened: as §1

[3] = system: U-2932; assay: growth inhibition by drug plus 177Lu-lilotomab satetraxetan (1 - RLU/untreated control) (fraction); higher = stronger inhibition; conditions: 177Lu-lilotomab satetraxetan 1 ug/ml
Procedure, shortened: as §1

[4] = system: RIVA; assay: as above; conditions: 177Lu-lilotomab satetraxetan 0.5 ug/ml
Procedure, shortened: as §1

O=C(c1cc(Cc2n[nH]c(=O)c3ccccc23)ccc1F)N1CCN(C(=O)C2CC2)CC1 [Olaparib (AZD2281)]
growth inhibition by drug alone ([1]; 10 nM, time (day): 3): 0.0127
growth inhibition by drug alone ([1]; 10 nM, time (day): 4): -0.023
growth inhibition by drug alone ([1]; 10 nM, time (day): 5): -0.0205
growth inhibition by drug alone ([1]; 10 nM, time (day): 6): 0.0558
growth inhibition by drug alone ([1]; 1000 nM, time (day): 3): -0.0113
growth inhibition by drug alone ([1]; 1000 nM, time (day): 4): 0.025
growth inhibition by drug alone ([1]; 1000 nM, time (day): 5): 0.0248
growth inhibition by drug alone ([1]; 1000 nM, time (day): 6): 0.0776
growth inhibition by drug alone ([2]; 10 nM, time (day): 3): -0.144
growth inhibition by drug alone ([2]; 10 nM, time (day): 4): -0.15
growth inhibition by drug alone ([2]; 10 nM, time (day): 5): -0.137
growth inhibition by drug alone ([2]; 10 nM, time (day): 6): -0.143
growth inhibition by drug alone ([2]; 100 nM, time (day): 3): -0.228
growth inhibition by drug alone ([2]; 100 nM, time (day): 4): -0.239
growth inhibition by drug alone ([2]; 100 nM, time (day): 5): -0.25
growth inhibition by drug alone ([2]; 100 nM, time (day): 6): -0.231
growth inhibition by drug plus 177Lu-lilotomab satetraxetan ([3]; 10 nM, time (day): 3): -0.0255
growth inhibition by drug plus 177Lu-lilotomab satetraxetan ([3]; 10 nM, time (day): 4): 0.035
growth inhibition by drug plus 177Lu-lilotomab satetraxetan ([3]; 10 nM, time (day): 5): 0.0896
growth inhibition by drug plus 177Lu-lilotomab satetraxetan ([3]; 10 nM, time (day): 6): 0.188
growth inhibition by drug plus 177Lu-lilotomab satetraxetan ([3]; 1000 nM, time (day): 3): 0.0503
growth inhibition by drug plus 177Lu-lilotomab satetraxetan ([3]; 1000 nM, time (day): 4): 0.108
growth inhibition by drug plus 177Lu-lilotomab satetraxetan ([3]; 1000 nM, time (day): 5): 0.156
growth inhibition by drug plus 177Lu-lilotomab satetraxetan ([3]; 1000 nM, time (day): 6): 0.315

CC(=O)O[C@]1(C(C)=O)CC[C@H]2[C@@H]3C=C(C)C4=CC(=O)CC[C@]4(C)[C@H]3CC[C@@]21C [Megestrol Acetate]
growth inhibition by drug alone ([1]; 10 nM, time (day): 3): 0.119
growth inhibition by drug alone ([1]; 10 nM, time (day): 4): 0.0962
growth inhibition by drug alone ([1]; 10 nM, time (day): 5): 0.0591
growth inhibition by drug alone ([1]; 10 nM, time (day): 6): 0.00317
growth inhibition by drug alone ([1]; 1000 nM, time (day): 3): 0.0742
growth inhibition by drug alone ([1]; 1000 nM, time (day): 4): 0.112
growth inhibition by drug alone ([1]; 1000 nM, time (day): 5): 0.0515
growth inhibition by drug alone ([1]; 1000 nM, time (day): 6): -0.0501
growth inhibition by drug alone ([2]; 10 nM, time (day): 3): -0.0198
growth inhibition by drug alone ([2]; 10 nM, time (day): 4): -0.0102
growth inhibition by drug alone ([2]; 10 nM, time (day): 5): -0.107
growth inhibition by drug alone ([2]; 10 nM, time (day): 6): -0.454
growth inhibition by drug alone ([2]; 100 nM, time (day): 3): 0.0472
growth inhibition by drug alone ([2]; 100 nM, time (day): 4): 0.023
growth inhibition by drug alone ([2]; 100 nM, time (day): 5): -0.0299
growth inhibition by drug alone ([2]; 100 nM, time (day): 6): -0.147
growth inhibition by drug plus 177Lu-lilotomab satetraxetan ([3]; 10 nM, time (day): 3): 0.0333
growth inhibition by drug plus 177Lu-lilotomab satetraxetan ([3]; 10 nM, time (day): 4): 0.104
growth inhibition by drug plus 177Lu-lilotomab satetraxetan ([3]; 10 nM, time (day): 5): 0.0868
growth inhibition by drug plus 177Lu-lilotomab satetraxetan ([3]; 10 nM, time (day): 6): 0.12
growth inhibition by drug plus 177Lu-lilotomab satetraxetan ([3]; 1000 nM, time (day): 3): 0.044
growth inhibition by drug plus 177Lu-lilotomab satetraxetan ([3]; 1000 nM, time (day): 4): 0.137
growth inhibition by drug plus 177Lu-lilotomab satetraxetan ([3]; 1000 nM, time (day): 5): 0.0953
growth inhibition by drug plus 177Lu-lilotomab satetraxetan ([3]; 1000 nM, time (day): 6): 0.163
growth inhibition by drug plus 177Lu-lilotomab satetraxetan ([4]; 10 nM, time (day): 3): 0.408
growth inhibition by drug plus 177Lu-lilotomab satetraxetan ([4]; 10 nM, time (day): 4): 0.529
growth inhibition by drug plus 177Lu-lilotomab satetraxetan ([4]; 10 nM, time (day): 5): 0.546
growth inhibition by drug plus 177Lu-lilotomab satetraxetan ([4]; 10 nM, time (day): 6): 0.551
growth inhibition by drug plus 177Lu-lilotomab satetraxetan ([4]; 100 nM, time (day): 3): 0.497
growth inhibition by drug plus 177Lu-lilotomab satetraxetan ([4]; 100 nM, time (day): 4): 0.522
growth inhibition by drug plus 177Lu-lilotomab satetraxetan ([4]; 100 nM, time (day): 5): 0.525
growth inhibition by drug plus 177Lu-lilotomab satetraxetan ([4]; 100 nM, time (day): 6): 0.508

Cc1ccc(C(=O)N(CCCN)[C@@H](c2nc3cc(Cl)ccc3c(=O)n2Cc2ccccc2)C(C)C)cc1
growth inhibition by drug alone ([1]; 10 nM, time (day): 3): 0.446
growth inhibition by drug alone ([1]; 10 nM, time (day): 4): 0.424
growth inhibition by drug alone ([1]; 10 nM, time (day): 5): 0.379
growth inhibition by drug alone ([1]; 10 nM, time (day): 6): 0.372
growth inhibition by drug alone ([1]; 1000 nM, time (day): 3): 0.959
growth inhibition by drug alone ([1]; 1000 nM, time (day): 4): 0.968
growth inhibition by drug alone ([1]; 1000 nM, time (day): 5): 0.972
growth inhibition by drug alone ([1]; 1000 nM, time (day): 6): 0.977
growth inhibition by drug alone ([2]; 10 nM, time (day): 3): 0.202
growth inhibition by drug alone ([2]; 10 nM, time (day): 4): 0.194
growth inhibition by drug alone ([2]; 10 nM, time (day): 5): 0.075
growth inhibition by drug alone ([2]; 10 nM, time (day): 6): -0.26
growth inhibition by drug alone ([2]; 100 nM, time (day): 3): 0.918
growth inhibition by drug alone ([2]; 100 nM, time (day): 4): 0.931
growth inhibition by drug alone ([2]; 100 nM, time (day): 5): 0.939
growth inhibition by drug alone ([2]; 100 nM, time (day): 6): 0.943
growth inhibition by drug plus 177Lu-lilotomab satetraxetan ([3]; 10 nM, time (day): 3): 0.393
growth inhibition by drug plus 177Lu-lilotomab satetraxetan ([3]; 10 nM, time (day): 4): 0.409
growth inhibition by drug plus 177Lu-lilotomab satetraxetan ([3]; 10 nM, time (day): 5): 0.426
growth inhibition by drug plus 177Lu-lilotomab satetraxetan ([3]; 10 nM, time (day): 6): 0.465
growth inhibition by drug plus 177Lu-lilotomab satetraxetan ([3]; 1000 nM, time (day): 3): 0.965
growth inhibition by drug plus 177Lu-lilotomab satetraxetan ([3]; 1000 nM, time (day): 4): 0.973
growth inhibition by drug plus 177Lu-lilotomab satetraxetan ([3]; 1000 nM, time (day): 5): 0.98
growth inhibition by drug plus 177Lu-lilotomab satetraxetan ([3]; 1000 nM, time (day): 6): 0.984
growth inhibition by drug plus 177Lu-lilotomab satetraxetan ([4]; 10 nM, time (day): 3): 0.652
growth inhibition by drug plus 177Lu-lilotomab satetraxetan ([4]; 10 nM, time (day): 4): 0.647
growth inhibition by drug plus 177Lu-lilotomab satetraxetan ([4]; 10 nM, time (day): 5): 0.659
growth inhibition by drug plus 177Lu-lilotomab satetraxetan ([4]; 10 nM, time (day): 6): 0.655
growth inhibition by drug plus 177Lu-lilotomab satetraxetan ([4]; 100 nM, time (day): 3): 0.94
growth inhibition by drug plus 177Lu-lilotomab satetraxetan ([4]; 100 nM, time (day): 4): 0.962
growth inhibition by drug plus 177Lu-lilotomab satetraxetan ([4]; 100 nM, time (day): 5): 0.971
growth inhibition by drug plus 177Lu-lilotomab satetraxetan ([4]; 100 nM, time (day): 6): 0.979

C[C@]12CC[C@H](O)CC1=CC[C@@H]1[C@@H]2CC[C@]2(C)C(c3cccnc3)=CC[C@@H]12 [Abiraterone (CB-7598)]
growth inhibition by drug alone ([1]; 10 nM, time (day): 3): 0.158
growth inhibition by drug alone ([1]; 10 nM, time (day): 4): 0.102
growth inhibition by drug alone ([1]; 10 nM, time (day): 5): -0.102
growth inhibition by drug alone ([1]; 10 nM, time (day): 6): -0.0433
growth inhibition by drug alone ([1]; 1000 nM, time (day): 3): 0.0352
growth inhibition by drug alone ([1]; 1000 nM, time (day): 4): -0.0224
growth inhibition by drug alone ([1]; 1000 nM, time (day): 5): -0.154
growth inhibition by drug alone ([1]; 1000 nM, time (day): 6): -0.164
growth inhibition by drug alone ([2]; 10 nM, time (day): 3): -0.0346
growth inhibition by drug alone ([2]; 10 nM, time (day): 4): -0.0301
growth inhibition by drug alone ([2]; 10 nM, time (day): 5): -0.224
growth inhibition by drug alone ([2]; 10 nM, time (day): 6): -0.618
growth inhibition by drug alone ([2]; 100 nM, time (day): 3): -0.373
growth inhibition by drug alone ([2]; 100 nM, time (day): 4): -0.274
growth inhibition by drug alone ([2]; 100 nM, time (day): 5): -0.381
growth inhibition by drug alone ([2]; 100 nM, time (day): 6): -0.72
growth inhibition by drug plus 177Lu-lilotomab satetraxetan ([3]; 10 nM, time (day): 3): 0.0329
growth inhibition by drug plus 177Lu-lilotomab satetraxetan ([3]; 10 nM, time (day): 4): 0.0754
growth inhibition by drug plus 177Lu-lilotomab satetraxetan ([3]; 10 nM, time (day): 5): 0.164
growth inhibition by drug plus 177Lu-lilotomab satetraxetan ([3]; 10 nM, time (day): 6): 0.196
growth inhibition by drug plus 177Lu-lilotomab satetraxetan ([3]; 1000 nM, time (day): 3): -0.00601
growth inhibition by drug plus 177Lu-lilotomab satetraxetan ([3]; 1000 nM, time (day): 4): 0.0151
growth inhibition by drug plus 177Lu-lilotomab satetraxetan ([3]; 1000 nM, time (day): 5): 0.0665
growth inhibition by drug plus 177Lu-lilotomab satetraxetan ([3]; 1000 nM, time (day): 6): 0.163
